Screens (PubChem)
In the library only some 2.8% were active in any assay of this set; here they are far more common.
p-CIP stab down – p/CIP protein destabilization; Q05BA5; F442A p/CIP-EGFP cells, EGFP fluorescence, 16 h; decrease of EGFP signal, % at 10 µM; 290,000 tested, 0.01% active; AID 1984;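 active = EGFP signal decrease of at least 30% at 10 µM or well 3 SD below plate mean, unless failing retest; inactive = the rest, including hits failing retest or dose response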
Platelet DG rel – modulates dense granule release in human platelets. AID 1663. human platelet-rich plasma, SFLLRN dense granule ATP release, luminescence. inhibition, %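 (compounds screened at 7.5 µM in platelet-rich plasma)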. 300,000 tested, 0.22% active;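 active = mean replicate score, as percent of positive control, at or above 50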
PolyA inhibitor – blocks polyadenylation in yeast reporter cells; S. cerevisiae SKY197-pL101 polyadenylation reporter, beta-gal luminescence; efflux-impaired pdr1/pdr3 knockout yeast; score 100 = 6 SD above DMSO; activity score, % at 12 µM; 300,000 tested, 0.02% active;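 active = lowest replicate activity score at least 50, where 100 means six control SD above control mean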;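 note: yeast exposed to compound for 9 h at 30 °C; higher score means more reporter readthrough which indicates perturbed polyadenylation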
AHR activator – activates the human aryl hydrocarbon receptor | P35869 | AHR-responsive luciferase reporter cells, luminescence | activation, % at 5 µM | 320,000 tested, 2.5% active; in the data active = activation above about 47%
Target sequence (P35869 whole entry, looked up): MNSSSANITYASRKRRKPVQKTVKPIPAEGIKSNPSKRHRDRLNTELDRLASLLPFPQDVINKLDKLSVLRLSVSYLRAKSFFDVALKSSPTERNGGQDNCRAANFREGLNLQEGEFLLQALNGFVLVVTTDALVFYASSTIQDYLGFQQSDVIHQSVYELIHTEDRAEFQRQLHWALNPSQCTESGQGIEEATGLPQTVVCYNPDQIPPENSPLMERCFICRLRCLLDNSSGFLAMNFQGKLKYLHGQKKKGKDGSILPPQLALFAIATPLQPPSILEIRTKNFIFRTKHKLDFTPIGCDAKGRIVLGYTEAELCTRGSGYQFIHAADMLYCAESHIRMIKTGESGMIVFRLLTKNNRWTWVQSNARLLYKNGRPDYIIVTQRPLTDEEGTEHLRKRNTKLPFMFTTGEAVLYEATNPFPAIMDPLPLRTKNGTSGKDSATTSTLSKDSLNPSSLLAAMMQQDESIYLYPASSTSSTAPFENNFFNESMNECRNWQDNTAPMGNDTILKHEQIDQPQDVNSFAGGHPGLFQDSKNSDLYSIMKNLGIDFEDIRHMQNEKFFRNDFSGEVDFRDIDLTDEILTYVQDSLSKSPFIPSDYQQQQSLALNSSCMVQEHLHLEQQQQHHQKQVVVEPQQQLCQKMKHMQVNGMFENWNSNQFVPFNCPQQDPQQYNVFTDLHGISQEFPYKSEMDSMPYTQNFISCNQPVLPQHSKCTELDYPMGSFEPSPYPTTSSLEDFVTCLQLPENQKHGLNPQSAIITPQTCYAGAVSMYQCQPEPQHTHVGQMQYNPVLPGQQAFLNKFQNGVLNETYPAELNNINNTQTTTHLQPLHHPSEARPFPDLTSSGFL
HIF act – HIF pathway transcriptional activation; activation, % at 7.5 µM (by protocol); AID 1910; U2OS HRE-luciferase reporter, luminescence; normalized: DMSO 0%, desferrioxamine 100%; 300,000 tested, 0.32% active;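 active = mean activation of at least 10% of the iron chelator positive control signal, with at least half of replicates also reaching 10%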
A number is an active result; i = inactive; nt = not tested or not shown.

SMILES	p-CIP stab down	Platelet DG rel	PolyA inhibitor	AHR activator	HIF act
O=C(NC(=S)NCCN1CCOCC1)c1ccc(Cl)cc1	i	i	i	i	i
COc1ccc(C)cc1Nc1nc(-c2ccccc2O)nc2ccccc12	i	i	i	i	i
CCC(=O)NC1=C(Nc2ccc(N)cc2)C(=O)c2ccccc2C1=O	i	i	i	55	i
COc1ccc(OC)c(/C=C/c2nc3ccccc3[nH]c2=O)c1	i	i	i	60	i
COc1ccc(OC)c(C=Nc2ccccc2-c2nc3ccccc3[nH]2)c1	i	i	i	87	i
CCCCNC(=O)c1c(O)c2cccc3c2n(c1=O)CCC3	i	i	i	i	i
CC(C)N(CCCNC(=O)C1CCN(C(=O)c2cc3sccc3n2C)CC1)Cc1ccccc1	i	i	i	i	i
COc1ccc(CN(CCC(c2ccccc2)C2CCOC(C)(C)C2)C(C)=O)cc1 (centres undefined)	i	i	i	i	i
COc1ccc(C)c2sc(NC(=O)C3CC3)nc12	i	i	i	73.7	i
COc1ccc(NC(=O)c2ccc(OC(F)F)cc2)cc1Cl	i	64	i	i	i
Cc1cc(/C=C(\C#N)C(=O)Nc2ccccc2F)c(C)[nH]1	i	i	i	66	i
CC(Oc1ccccc1)C(=O)Nc1nnc(C2CCCCC2)s1 (centres undefined)	i	i	i	i	i
COc1ccc(-c2nc3c4ccccc4ccn3c2CN2CCOCC2)cc1OC	i	i	i	58	i
Cc1ccc(N2C(=O)c3ccc(N)cc3C2=O)cc1C	i	i	i	i	i
C=CCc1c(C)nc(SC)nc1Nc1ccc(C(=O)O)cc1	i	i	i	i	i
